esBAF inh = blocks esBAF chromatin remodeling in mouse ES cells; AID 602393; 350,000 compounds, 2% hits; reporter increase, % at 12.5 µM; Bmi1-luciferase knock-in reporter, 24 h; 100% = twice the neutral-well signal; in the data active = activation above about 40%; inconclusive = no clear call, values can overlap the other calls;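 note: 0% = median of the plate's neutral control wells and 100% = double that signal; a rise in the Bmi1 reporter signal indicates esBAF inhibition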
Wnt bcat act = Wnt/beta-catenin pathway activation | Wnt/beta-catenin reporter cell assay, activator, plate reader | activation, % at 9.35 µM | 300,000 compounds, 1.2% hits | AID 743398; in the data active = activation above about 30%, passing the limit was not always enough; inconclusive = no clear call, values can overlap the other calls;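 note: 0% = neutral control wells and 100% = positive control wells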
C2C12 statin = suppression of simvastatin myotoxicity | C2C12 myotubes + simvastatin, ATP luminescence, 48 h; scaled: DMSO 0, geranylgeraniol control 100 | rescue of ATP level, % at 7.49 µM | 330,000 compounds, 0.78% hits | AID 602340;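 active = mean ATP rescue above about 67%, or every replicate alone reaching that limit, limit read from the data, passing the limit was not always enough; inconclusive = no clear call, values can overlap the other calls; inactive = mean under the limit and some replicate under it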;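 note: myotubes were challenged with 10 µM simvastatin during compound exposure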
MITF act = increases MITF-driven TRPM1 promoter luciferase signal. SK-MEL-5 TRPM1-promoter luciferase, 24 h; % of positive control, neutral wells = 0. AID 588334. activation, % at 12.5 µM. 300,000 compounds, 0.75% hits;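 active = mean activation of at least 80% with every replicate also reaching 80%; inconclusive = mean reaches 80% but some replicate falls short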;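 note: 0% = neutral control wells and 100% = parthenolide positive control wells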
* = called active by the depositor; ? = inconclusive; . = not tested or not shown. Only some compounds are listed: those with a hit (about 3% of all), similar ones and a draw of the others.

SMILES | esBAF inh | Wnt bcat act | C2C12 statin | MITF act
CC(=O)c1c(C)[nH]c(C(=O)Nc2nccs2)c1C | 35 | 26 | -3 | 69
C[C@@H]1CN([C@H](C)CO)C(=O)c2cc(NC(=O)Cc3ccccc3)ccc2O[C@@H](C)CCCCO[C@@H]1CN(C)C(=O)NC1CCCCC1 | 4 | . | . | .
CCOc1ccc(N2C(=O)CCC2=O)cc1 | -6 | -9 | 11 | .
Cc1nn(-c2ccccc2)c2sc(C(=O)N3CCOCC3)cc12 | 44* | . | -23 | 25
COc1ccc(OCc2ccc(C(=O)O)cc2)cc1 | 51* | . | 8 | 34
CCCN1CN(Cc2ccco2)c2nc3ccccc3n2C1 | 12 | 4 | 89* | 22
CC(=O)Oc1ccc(C(=O)Nc2ccc(C3(C#N)CCCC3)cc2)cc1 | 51* | 15 | -11 | .
COc1cc2ccccc2cc1C(=O)Nc1nccs1 | 76* | ? | -5 | .
CCC(=O)Nc1ccc2oc(-c3ccccc3Br)nc2c1 | 59* | . | -10 | 130*
Cn1cccc1C(=O)OCC(=O)c1cc2ccccc2o1 | 14 | 34* | 1 | 34
Cc1ccc(Nc2nc(N)nc(CCl)n2)cc1 | . | 39* | . | .
O=C(Nc1nc(COc2ccccc2)cs1)C1CCC1 | 64* | 46* | 13 | 45
CC(C)CC#Cc1cnc2c(c1)C(=O)N([C@H](C)CO)C[C@H](C)[C@@H](CN(C)C(=O)C1CCOCC1)O2 | -1 | . | 6 | .
O=C(Nc1cccc2cccnc12)c1cccc2ccccc12 | 0 | -2 | -3 | 9
NC(=O)c1c(NC(=O)c2cccs2)sc2c1CCCCCC2 | 105* | . | -40 | 118*
COc1ccc(/C=C/C(=O)c2ccc(OC)cc2OC)cc1 | -5 | 0 | 0 | 24
Cc1ccc(NC(=O)Nc2nnc(-c3ccccc3F)s2)cc1 | . | 33* | . | 48
COc1cccc(-c2cn(CC[C@H]3CC[C@@H](NS(=O)(=O)Cc4ccccc4)[C@@H](CO)O3)nn2)c1 | 0 | . | 6 | .
C/C=C/c1ccc([C@H]2[C@@H](CO)N(C(=O)CC)[C@@H]2CNC(=O)CC2CC2)cc1 | 1 | . | -7 | .
Cc1nc2sc(-c3ccccc3)cc2c(=O)n1N | -73 | -2 | -67 | -45
O=C(Nc1cccc(-c2nc3ccccc3o2)c1)c1cccnc1 | . | -1 | . | 19
C[C@@H]1CN([C@H](C)CO)C(=O)c2cc(NC(=O)C3CC3)ccc2O[C@H]1CN(C)Cc1ccccc1 | -5 | . | -21 | .
CO[C@H]1CN(C)C(=O)c2ccc(NC(=O)Nc3ccccc3)cc2OC[C@@H](C)NC[C@H]1C | 7 | . | -1 | .
Cc1cc(C)cc(NC(=O)Nc2ccc(N3CCCCC3)cc2)c1 | . | 39* | . | .
CCc1cc(/C(Cc2cscn2)=N\O)c(O)cc1O | 4 | . | 12 | -12
SMILES | esBAF inh | Wnt bcat act | C2C12 statin | MITF act
CC(C)(C)C1CCc2c(sc(NC(=O)C3CCCO3)c2C(N)=O)C1 (stereo unspecified) | 13 | . | 96* | 51
Cc1cccc(-c2noc(CSc3ccccc3)n2)c1 | 46* | -1 | . | 87*
Fc1ccccc1CSc1nnc(-c2cccnc2)o1 | . | 40* | . | 37
Cc1noc(C)c1S(=O)(=O)Nc1ccc2c(c1)CC(=O)N([C@H](C)CO)C[C@H](C)[C@H](CN(C)C(=O)Nc1ccc3c(c1)OCO3)O2 | 1 | . | -8 | .
Cc1cc(C)c(C#N)c(SCC(=O)N2CCCCC2)n1 | . | -4 | . | 3
C[C@@H]1CN([C@@H](C)CO)C(=O)Cc2cc(NS(=O)(=O)c3cccs3)ccc2O[C@@H]1CN(C)S(=O)(=O)c1ccccc1 | 3 | . | -15 | .
COc1ccc(C2=NN(C(=O)CN3CCOCC3)C(c3nc4ccccc4[nH]3)C2)cc1 (stereo unspecified) | 59* | ? | -2 | 35
O=C(Nc1nnc(C(F)(F)F)s1)c1cccnc1 | 9 | . | 5 | 37

Screening data: PubChem BioAssay, Broad Institute
